Results filed as inconclusive are left out. The source made the active and inactive calls. The call rests on the fitted dose curve; in most records, active means well fitted inhibition curve with a large enough effect; inconclusive means small, poorly fitted or top-dose-only effect; inactive means flat fitted curve, though single readings scatter.
Experiments:
Experiment in all cases: qHTS profiling for inhibitors of Plasmodium falciparum proliferation (AID 504749); further: nearly all actives have a fitted effect of over 60% in size
Conditions in all cases: P. falciparum in erythrocytes, SYBR Green DNA, 72 h; series mostly up to 28.7 µM
CP329 = test system: CP329
Procedure, shortened: (§1)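 P. falciparum-infected erythrocytes (0.3% parasitemia, 2.5% hematocrit) incubated with compound 72 h at 37 C, 5% CO2. Parasite DNA detected by SYBR Green after lysis, overnight at room temperature; normalised to 0.29 uM artemisinin and DMSO.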

CP335 = test system: CP335
Procedure, shortened: as §1

DFO2036 = test system: DFO2036
Procedure, shortened: as §1

DIV14 = test system: DIV14
Procedure, shortened: as §1

DIV17 = test system: DIV17
Procedure, shortened: as §1

DIV30 = test system: DIV30
Procedure, shortened: as §1

Dd2 = test system: Dd2
Procedure, shortened: as §1

ECU = test system: ECU
Procedure, shortened: as §1

FAB9 = test system: FAB9
Procedure, shortened: as §1

GB4 = test system: GB4
Procedure, shortened: as §1

Measured: outcome

CCc1cccc2c3c([nH]c12)[C@@](CC)(CC(=O)O)OCC3
inactive: all assays above

CCOC(=O)C(CCc1ccccc1)NC(C)C(=O)N1Cc2ccccc2CC1C(=O)O (stereo not given)
inactive: all assays above
